# Assay results reported in PubChem BioAssay (Tox21).
# Where “and” joins values, the source holds several entries; their conditions need not be identical. Identical values can stand only once. Records with an inconclusive call do not appear. A call without a number means that no potency is given here. Some compounds were tested as several samples or in several runs, with calls that do not always agree. Calls of active or inactive are those of the source. Unless noted, calls come from the whole dose curve; as a rule, active = well fitted curve in the direction sought with a large enough effect in the repeat runs; inconclusive = weak or mixed curves; inactive = no such curve, though single readings can be large; an effect the other way counts as inactive or inconclusive.
# Legend:
# [1] = biological target: Peroxisome proliferator-activated receptor delta (Homo sapiens) (UniProt Q03181); assay: qHTS assay to identify small molecule agonists of the peroxisome proliferator-activated receptor delta (PPARd) signaling pathway (AID 743212; calls by dose curve; note: potency is the fitted concentration of half-maximal effect)
# Peroxisome proliferator-activated receptor delta (Homo sapiens), sequence (Q03181 whole entry, looked up): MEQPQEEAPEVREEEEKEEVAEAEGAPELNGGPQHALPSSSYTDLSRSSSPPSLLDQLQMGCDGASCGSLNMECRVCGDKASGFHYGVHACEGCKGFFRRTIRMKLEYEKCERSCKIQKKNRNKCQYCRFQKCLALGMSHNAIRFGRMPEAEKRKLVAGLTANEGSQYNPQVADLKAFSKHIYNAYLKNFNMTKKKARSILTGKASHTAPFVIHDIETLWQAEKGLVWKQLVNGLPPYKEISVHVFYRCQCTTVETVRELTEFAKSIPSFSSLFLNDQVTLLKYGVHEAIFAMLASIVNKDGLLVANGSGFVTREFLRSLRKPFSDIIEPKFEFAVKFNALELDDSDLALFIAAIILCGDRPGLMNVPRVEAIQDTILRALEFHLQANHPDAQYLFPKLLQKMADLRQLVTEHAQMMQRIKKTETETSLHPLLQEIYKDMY
# Procedure, shortened: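 Cells expressing a UAS-driven beta-lactamase reporter (PPARd-bla HEK293H) were given test compounds after a 5 h settle and kept at 37 C. Reporter activity was then measured as FRET fluorescence using LiveBLAzer B/G substrate.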
# [2] = biological target: Peroxisome proliferator-activated receptor delta (Homo sapiens) (UniProt Q03181); assay: qHTS assay to identify small molecule antagonists of the peroxisome proliferator-activated receptor delta (PPARd) signaling pathway (AID 743215; active = well fitted inhibition curve with a large enough effect in the signal ratio in the repeat runs, not every such curve was filed as active; the % refers to the signal ratio;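 note: cells stimulated with agonist L165041 at 300 nM final during compound exposure; series mostly up to about 62 µM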)
# Procedure, shortened: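 Cells: HEK293H with a UAS-driven beta-lactamase reporter responsive to PPARd. Compounds were co-added with L165041 (300 nM, final) and incubated 17 h at 37 C before a 2 h room-temperature FRET substrate step and fluorescence reading.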
# [3] = biological target: Bile acid receptor (Homo sapiens) (UniProt Q96RI1); assay: qHTS assay to identify small molecule antagonists of the farnesoid-X-receptor (FXR) signaling pathway (AID 743217; active = well fitted inhibition curve with a large enough effect in the signal ratio in the repeat runs, not every such curve was filed as active; the % refers to the signal ratio)
# Bile acid receptor (Homo sapiens), sequence (Q96RI1 whole entry, looked up): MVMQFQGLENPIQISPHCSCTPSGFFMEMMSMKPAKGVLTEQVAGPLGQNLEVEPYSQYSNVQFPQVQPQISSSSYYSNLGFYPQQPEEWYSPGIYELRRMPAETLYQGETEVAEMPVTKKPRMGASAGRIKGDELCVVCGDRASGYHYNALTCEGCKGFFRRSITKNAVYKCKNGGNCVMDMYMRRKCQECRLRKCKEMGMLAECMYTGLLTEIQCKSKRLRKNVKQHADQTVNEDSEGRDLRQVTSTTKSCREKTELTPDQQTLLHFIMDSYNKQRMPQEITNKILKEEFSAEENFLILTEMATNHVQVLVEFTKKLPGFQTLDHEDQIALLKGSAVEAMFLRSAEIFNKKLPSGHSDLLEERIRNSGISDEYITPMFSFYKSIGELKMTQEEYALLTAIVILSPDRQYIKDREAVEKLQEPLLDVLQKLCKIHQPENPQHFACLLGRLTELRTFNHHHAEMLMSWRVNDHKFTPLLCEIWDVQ
# Procedure, shortened: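 Cells carrying a UAS-driven beta-lactamase reporter (GeneBLAzer FXR-UAS-bla HEK 293T) were plated and rested 5 h at 37 °C. Compounds in DMSO were added alongside chenodeoxycholic acid agonist at 50 uM final and left 16 h at 37 °C before FRET substrate readout.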
# [4] = qHTS assay to identify small molecule agonists of the farnesoid-X-receptor (FXR) signaling pathway - cell viability counter screen (AID 743218); note: nearly all actives have a fitted effect of over 45% in size; note: potency is the fitted concentration of half-maximal effect
# Procedure, shortened: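 Cells were seeded, left 5 h at 37 C and 5% CO2, then dosed with compound in DMSO for 16 h. After the beta-lactamase FRET read, CellTiter-Glo was added and luminescence measured 30 min later.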
# [5] = biological target: Bile acid receptor (Homo sapiens) (UniProt Q96RI1); assay: qHTS assay to identify small molecule agonists of the farnesoid-X-receptor (FXR) signaling pathway (AID 743220; active = well fitted activation curve with a large enough effect in the signal ratio in the repeat runs, not every such curve was filed as active; the % refers to the signal ratio; note: potency is the fitted concentration of half-maximal effect)
# Procedure, shortened: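 FXR-UAS-bla HEK 293T cells carrying a UAS-driven beta-lactamase reporter were plated for 5 h at 37C/5% CO2, then exposed to DMSO-dissolved Tox21 10K compounds for 16 h at 37C. A LiveBLAzer B/G FRET substrate was loaded for 2 h at room temperature before fluorescence reading.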
# [6] = biological target: Vitamin D3 receptor (Homo sapiens) (UniProt P11473); assay: qHTS assay to identify small molecule agonists of the vitamin D receptor (VDR) signaling pathway (AID 743222; calls by dose curve)
# Vitamin D3 receptor (Homo sapiens), sequence (P11473 whole entry, looked up): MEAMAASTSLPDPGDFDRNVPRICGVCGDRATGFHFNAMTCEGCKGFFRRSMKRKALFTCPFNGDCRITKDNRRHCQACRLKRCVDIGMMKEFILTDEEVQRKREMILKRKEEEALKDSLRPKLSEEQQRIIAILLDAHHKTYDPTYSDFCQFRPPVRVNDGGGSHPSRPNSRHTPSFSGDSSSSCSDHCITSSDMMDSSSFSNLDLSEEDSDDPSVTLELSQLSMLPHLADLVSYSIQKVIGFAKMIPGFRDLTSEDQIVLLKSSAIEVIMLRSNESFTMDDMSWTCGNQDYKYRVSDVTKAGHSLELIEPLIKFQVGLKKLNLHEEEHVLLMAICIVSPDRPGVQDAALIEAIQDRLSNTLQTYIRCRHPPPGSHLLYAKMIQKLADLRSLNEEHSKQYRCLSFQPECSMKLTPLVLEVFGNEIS
# Procedure, shortened: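 Cells carrying a VDR-driven beta-lactamase reporter are seeded at 2,000 per well and rested 4 h. Compounds in DMSO are added for 16 h at 37C, and FRET substrate fluorescence is measured after 2 h at room temperature.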
# [7] = biological target: Vitamin D3 receptor (Homo sapiens) (UniProt P11473); assay: qHTS assay to identify small molecule antagonists of the vitamin D receptor (VDR) signaling pathway (AID 743223; active = well fitted inhibition curve with a large enough effect in the signal ratio in the repeat runs, not every such curve was filed as active; the % refers to the signal ratio)
# Procedure, shortened: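 Antagonist mode: compound added to VDR-bla cells alongside agonist 1alpha,25-dihydroxyvitamin D3 (3 nM final), incubation 16 h at 37C. Read-out is LiveBLAzer FRET fluorescence, 2 h at room temperature.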
# [8] = qHTS assay to identify small molecule agonists of the vitamin D receptor (VDR) signaling pathway - cell viability counter screen (AID 743224); note: nearly all actives have a fitted effect of over 50% in size; note: potency is the fitted concentration of half-maximal effect
# Procedure, shortened: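 Cells: VDR-bla, 2,000/well, settled 4 h. Treatment: compounds in DMSO, 16 h, 37C/5% CO2. Readout: CellTiter-Glo luminescence after 30 min RT.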
# [9] = qHTS assay to identify small molecule antagonists of the vitamin D receptor (VDR) signaling pathway - cell viability counter screen (AID 743225); note: nearly all actives have a fitted effect of over 50% in size; note: potency is the fitted concentration of half-maximal effect
# Procedure, shortened: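 Cytotoxicity counter screen read by CellTiter-Glo luminescence (30 min, room temperature) in the same wells as the VDR-bla antagonist readout. HEK 293T VDR-UAS-bla cells had 16 h at 37C with compound and 3 nM (final) 1-alpha,25-dihydroxyvitamin D3, then 2 h with FRET substrate.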
# [10] = qHTS assay to identify small molecule agonists of the NFkB signaling pathway - cell viability counter screen (AID 1159515; calls by dose curve; note: nearly all actives have a fitted effect of over 55% in size; note: potency is the fitted concentration of half-maximal effect)
# Procedure, shortened: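 Cells are seeded (2,000 NFkB-bla ME-180 per well), rested overnight, and dosed with DMSO-dissolved compounds for 5 hr at 37 C. Viability is then read by CellTiter-Glo luminescence after 30 min at room temperature.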
# [11] = biological target: Nuclear receptor ROR-gamma (Homo sapiens) (UniProt P51449); assay: qHTS assay to identify small molecule antagonists of the retinoid-related orphan receptor gamma (ROR-gamma) signaling pathway (AID 1159521; note: nearly all actives have a fitted effect of over 50% in size; note: potency is the fitted concentration of half-maximal effect)
# Procedure, shortened: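 Antagonist read-out: drop in luminescence (ONE-Glo) from an RORE-LUC reporter in CHO cells with doxycycline-inducible ROR-gamma; 2 hr compound pretreatment, 1 uM doxycycline, 16 hr incubation at 37 C.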
# [12] = qHTS assay to identify small molecule agonists of the AP-1 signaling pathway - cell viability counter screen (AID 1159525; calls by dose curve; note: nearly all actives have a fitted effect of over 55% in size; note: potency is the fitted concentration of half-maximal effect)
# Procedure, shortened: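 Each titration point was normalised to DMSO and tetra n-octyl ammonium bromide controls. The read was Cell Titer Glo luminescence after 30 min at RT, following 5 h compound exposure of ME-180 AP-1-bla cells at 37 °C.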
# [13] = qHTS assay to identify small molecule agonists of the AP-1 signaling pathway (AID 1159526; calls by dose curve)
# [14] = qHTS assay to identify small molecule agonists of the peroxisome proliferator-activated receptor delta (PPARd) signaling pathway - cell viability counter screen (AID 743211); note: nearly all actives have a fitted effect of over 55% in size; note: potency is the fitted concentration of half-maximal effect
# Procedure, shortened: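 Viability was measured as CellTiter-Glo luminescence (30 min, room temperature) in the same wells as the beta-lactamase readout. GeneBLAzer PPARd UAS-bla HEK293H cells received compound after 5 h plating and were incubated 17 h at 37 C.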
# [15] = qHTS assay to identify small molecule antagonists of the peroxisome proliferator-activated receptor delta (PPARd) signaling pathway - cell viability counter screen (AID 743213); note: nearly all actives have a fitted effect of over 50% in size; note: potency is the fitted concentration of half-maximal effect
# Procedure, shortened: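 PPARd-bla HEK293H cells (3000/well) got compound plus 300 nM L165041 agonist for 17 h at 37 C. Viability in the same wells came from CellTiter-Glo luminescence after 30 min at room temperature.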
# [16] = qHTS assay to identify small molecule antagonists of the farnesoid-X-receptor (FXR) signaling pathway - cell viability counter screen (AID 743221; active = well fitted cell-killing curve with a large enough effect in the repeat runs, not every such curve was filed as active; note: nearly all actives have a fitted effect of over 50% in size; note: potency is the fitted concentration of half-maximal effect)
# Procedure, shortened: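 Cytotoxicity counter screen run in the FXR-bla reporter wells: HEK 293T cells exposed to compound with 50 uM (final) chenodeoxycholic acid for 16 h, 37 C, then viability measured by CellTiter-Glo luminescence after 30 min, room temperature.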
# [17] = qHTS assay to identify small molecule antagonists of the retinoid-related orphan receptor gamma (ROR-gamma) signaling pathway - cell viability counter screen (AID 1159520); note: nearly all actives have a fitted effect of over 50% in size; note: potency is the fitted concentration of half-maximal effect
# Procedure, shortened: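 Tet-on ROR gamma CHO cells (1,000/well) were plated 4 hr, given compounds in DMSO for 2 hr at 37 C, then induced with 1 uM final doxycycline for 16 hr. Viability was read as ATP by CellTiter-Glo luminescence after 30 min.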
# [18] = biological target: Retinoic acid receptor RXR-alpha (Homo sapiens) (UniProt P19793); assay: qHTS assay to identify small molecule agonists of the RXR signaling pathway (AID 1159527; calls by dose curve; note: potency is the fitted concentration of half-maximal effect; nearly all actives have a fitted effect of over 35% in size)
# Retinoic acid receptor RXR-alpha (Homo sapiens), sequence (P19793 whole entry, looked up): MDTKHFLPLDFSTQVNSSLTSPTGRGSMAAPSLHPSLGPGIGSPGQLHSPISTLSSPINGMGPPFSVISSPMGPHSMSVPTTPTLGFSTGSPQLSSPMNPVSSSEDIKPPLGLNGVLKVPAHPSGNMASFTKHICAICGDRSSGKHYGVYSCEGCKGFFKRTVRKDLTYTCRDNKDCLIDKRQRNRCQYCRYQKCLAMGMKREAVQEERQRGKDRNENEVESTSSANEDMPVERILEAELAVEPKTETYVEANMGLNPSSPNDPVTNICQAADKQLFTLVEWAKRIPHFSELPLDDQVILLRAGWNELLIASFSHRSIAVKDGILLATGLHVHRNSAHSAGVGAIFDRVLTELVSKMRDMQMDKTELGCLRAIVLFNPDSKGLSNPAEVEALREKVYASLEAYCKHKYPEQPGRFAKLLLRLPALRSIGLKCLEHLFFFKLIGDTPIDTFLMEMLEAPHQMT
# Procedure, shortened: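 Agonist-mode beta-lactamase reporter assay: HEK 293T RXR-alpha-UAS-bla cells treated 16 hr at 37 C with compounds, 9-cis retinoic acid as positive control. LiveBLAzer FRET substrate, 405 nm excitation, 460/530 nm emission.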
smiles,measurement,setting,value
O=Cc1cc(O)ccc1Br,Potency,[1],inactive
same,Potency,[2],inactive
same,Potency,[3],inactive
same,Potency,[4],inactive
same,Potency,[5],inactive
same,Potency,[6],inactive
same,Potency,[7],inactive
same,Potency,[8],inactive
same,Potency,[9],inactive
same,Potency,[10],inactive
same,Potency,[11],inactive
same,Potency,[12],inactive
same,Potency,[13],inactive
CN(C)c1ccc(SC#N)cc1,Potency,[14],inactive
same,Potency,[15],inactive
same,Potency,[4],inactive
same,Potency,[16],inactive
same,Potency,[6],inactive
same,Potency,[8],inactive
same,Potency,[10],17.4 µM (active)
same,Potency,[17],inactive
same,Potency,[12],inactive
CCCC(=O)OC[C@@H](OC(=O)CCC)[C@@H](OC(=O)CCC)[C@H](Cn1c2nc(=O)[nH]c(=O)c-2nc2cc(C)c(C)cc21)OC(=O)CCC,Potency,[14],inactive
same,Potency,[4],inactive
same,Potency,[16],inactive
same,Potency,[8],inactive
same,Potency,[9],inactive
same,Potency,[10],inactive
same,Potency,[17],inactive
same,Potency,[12],inactive
Oc1ccc(Cl)cc1Sc1cc(Cl)ccc1O,Potency,[14],19.5 µM (active) and 26.6 µM (active)
same,Potency,[4],34.6 µM (active) and 29.8 µM (active)
same,Potency,[5],inactive
same,Potency,[6],inactive
same,Potency,[7],inactive
same,Potency,[9],30.8 µM (active)
same,Potency,[10],inactive
same,Potency,[11],19.3 µM (active) and 13.3 µM (active)
same,Potency,[12],54.8 µM (active) and inactive
Cn1cc(C(=O)[C@@H]2CCc3nc[nH]c3C2)c2ccccc21,Potency,[14],inactive
same,Potency,[1],inactive
same,Potency,[4],inactive
same,Potency,[5],inactive
same,Potency,[16],inactive
same,Potency,[6],inactive
same,Potency,[10],inactive
same,Potency,[17],inactive
same,Potency,[12],inactive
CC1(C)CCC(C)(C)c2cc(C(=O)Nc3ccc(C(=O)O)cc3)ccc21,Potency,[14],inactive
same,Potency,[1],inactive
same,Potency,[2],inactive
same,Potency,[4],inactive
same,Potency,[5],43.6 µM (active)
same,Potency,[10],inactive
same,Potency,[11],61.1 µM (active)
same,Potency,[12],inactive
same,Potency,[13],inactive
same,Potency,[18],4.36 µM (active)
O=[N+]([O-])c1cc([N+](=O)[O-])c2ccc(S(=O)(=O)O)cc2c1O,Potency,[15],inactive
same,Potency,[4],inactive
same,Potency,[16],inactive
same,Potency,[8],inactive
same,Potency,[9],inactive
same,Potency,[10],inactive
same,Potency,[17],inactive
same,Potency,[12],inactive
[Cl][Au]([Cl])[Cl],Potency,[14],3.09 µM (active)
same,Potency,[4],2.75 µM (active)
same,Potency,[16],3.47 µM (active)
same,Potency,[8],3.89 µM (active)
same,Potency,[9],11 µM (active)
same,Potency,[10],inactive
same,Potency,[11],5.45 µM (active)
same,Potency,[12],inactive
N#CSc1ccc(N)c([N+](=O)[O-])c1,Potency,[14],55.3 µM (active)
same,Potency,[15],49.3 µM (active)
same,Potency,[5],inactive
same,Potency,[8],55.3 µM (active)
same,Potency,[10],inactive
same,Potency,[11],48.9 µM (active)
same,Potency,[12],inactive
CC(=O)S[C@@H]1CC2=CC(=O)CC[C@]2(C)[C@H]2CC[C@@]3(C)[C@@H](CC[C@@]34CCC(=O)O4)[C@H]12,Potency,[14],inactive
same,Potency,[4],inactive
same,Potency,[10],inactive
same,Potency,[17],inactive
same,Potency,[12],inactive
same,Potency,[13],inactive
CNc1ccc(O)cc1,Potency,[14],38.8 µM (active)
same,Potency,[15],43.6 µM (active)
same,Potency,[16],inactive
same,Potency,[8],38.8 µM (active)
same,Potency,[10],48.9 µM (active)
same,Potency,[17],7.68 µM (active)
same,Potency,[12],24.5 µM (active)
CCc1cc(Cc2cc(CC)c(N)c(CC)c2)cc(CC)c1N,Potency,[14],54.9 µM (active)
same,Potency,[15],54.9 µM (active)
same,Potency,[4],43.6 µM (active)
same,Potency,[5],inactive
same,Potency,[16],inactive
same,Potency,[7],inactive
same,Potency,[10],49 µM (active)
same,Potency,[11],48.6 µM (active)
O=c1c(-c2ccccc2)c1-c1ccccc1,Potency,[4],9.44 µM (active)
same,Potency,[5],inactive
same,Potency,[16],13.3 µM (active)
same,Potency,[10],inactive
same,Potency,[11],18.8 µM (active)
CCCCC(CC)COC(=O)c1ccccc1C(=O)O (centres undefined),Potency,[1],49.9 µM (active)
same,Potency,[16],inactive
same,Potency,[10],inactive
same,Potency,[17],inactive
same,Potency,[12],inactive
C/C=C1/C(=O)C[C@H]2[C@@H]3CCC4=CC(=O)CC[C@]4(C)[C@H]3CC[C@]12C,Potency,[15],inactive
same,Potency,[4],inactive
same,Potency,[8],inactive
same,Potency,[9],inactive
same,Potency,[10],inactive
same,Potency,[12],inactive
same,Potency,[13],inactive
